Compound activity from PubChem BioAssay.
Most compounds without a hit are left out; they make up all but 14% or so of the library.
CRE-bla Fsk = CRE-bla signaling modulation under forskolin stimulation. 71,000 tested, 2.5% active. CHO CRE-bla reporter (cAMP response element driving beta-lactamase), forskolin EC10, beta-lactamase ratio. Potency, µM (doses to about 38.2 µM), without a hit: top-dose activity change, negative = inhibition, hits mostly activators; active = well fitted activation curve with a large enough effect in the signal ratio, with a control signal flat, not every such curve was filed as active; inconclusive = small, poorly fitted or top-dose-only effect, or effect the other way, or a change in a side signal; the % refers to the signal ratio; also: potency is read from the fitted curve at half-maximal effect; % of control where 0% means no effect
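Titrated compounds plus EC10 NKH 477 on CHO CRE-bla cells, 3 h, 37 °C. CCF4, 2 h RT. Ratio 460/530 nm → AC50.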
A350 autofl = compound fluoresces in the Alexa 350 spectral region | 59,000 tested, 11% active | AID 590 | Compound autofluorescence, 340/450 nm, Alexa 350 dye-equivalents; active compounds read high | max dye-equivalent concentration, M; in the data active = max dye-equivalent concentration above about 10 nM; inconclusive = mostly about 1.1 nM to 9.6 nM
4-MU autofl = compounds fluorescent in 4-MU spectral region; compound autofluorescence, 340/450 nm, 4-MU equivalents; active compounds read high; max dye-equivalent concentration, M; 59,000 tested, 11% active; in the data active = max dye-equivalent concentration above about 10 nM; inconclusive = mostly about 1.1 nM to 9.6 nM
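Compounds in 100 mM Tris, pH 8.0, sat 15 min at room temperature before fluorescence was read at 340 nm excitation/450 nm emission; a per-plate six-point 4-MU standard curve converted signals to dye-equivalent concentration at each compound concentration.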
AID923 = qHTS Assay for Allosteric/Competitive Inhibitors of Caspase-1: Spectroscopic Profiling in AFC Spectral Region. 75,000 tested, 1.1% active. compound fluorescence, AFC spectral region (405/520 nm). Potency, µM (series often up to 57.5 µM), inactives show at the highest dose fluorescence increase, actives largely listed as activators. AID 923, 2007; also: potency is read from the fitted curve at half-maximal effect; 0% is about no effect
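Compound autofluorescence profiled at 405 nm ex/520 nm em during kinetic caspase 1 run (50 nM enzyme, 5 uM Ac-WEHD-AFC, HEPES pH 7.5, 10 mM DTT). Titration up to 57 uM; baseline from regression intercept, normalized to AFC standard curve.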
HSD17B inhib = inhibitors of human HSD17B10 dehydrogenase. recombinant HSD17B10, NADH fluorescence kinetic. Potency, µM (highest dose often 57.1 µM), for the others: top-dose activity change, negative = inhibition, actives largely listed as inhibitors. 75,000 tested, 7.6% active;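 also: the protocol describes HADH2 (HSD17B10) and not the HSD17B4 of the title; potency is read from the fitted curve at half-maximal effect; % is scaled to controls: 0 for no effect and ±100 for the full control effect; nearly all actives have a fitted effect of over 70% in size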
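20 nM HADH2, pH 9.0 Tris/Tween; cpd preinc 15 min RT; start w/ 1 mM NAD+ + 90 uM b-hydroxybutyryl-CoA; kinetic fluor ex360/em450 q30s x 4 min; delta last-first.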
HADH2 inhib = blocks human hydroxyacyl-CoA dehydrogenase type II | Q99714 | 73,000 tested, 3.4% active | AID 886 | Potency, µM (doses to about 57.1 µM), without a hit: at the top dose activity change, negative = inhibition, usual class: inhibitors | recombinant HADH2, NADH fluorescence, beta-hydroxybutyryl-CoA; also: potency is read from the fitted curve at half-maximal effect; % is scaled to controls: 0 for no effect and ±100 for the full control effect; nearly all actives have a fitted effect of over 60% in size
Target sequence (Q99714 whole entry, looked up, one chain of several): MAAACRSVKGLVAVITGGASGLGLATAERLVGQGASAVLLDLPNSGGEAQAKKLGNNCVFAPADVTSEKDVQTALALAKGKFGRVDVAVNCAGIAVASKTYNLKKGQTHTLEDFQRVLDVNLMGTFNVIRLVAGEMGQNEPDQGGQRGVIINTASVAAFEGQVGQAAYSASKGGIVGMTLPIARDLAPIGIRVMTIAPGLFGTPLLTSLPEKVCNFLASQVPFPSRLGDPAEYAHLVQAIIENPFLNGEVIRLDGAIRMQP
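Buffer 100 mM Tris-HCl pH 9.0/0.01% Tween-20; HADH2 20 nM; NAD+ 1 mM; beta-hydroxybutyryl-CoA 90 uM (all final). 15 min cpd preincubation, RT.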
CHO tox 24h = cytotoxicity in CRE-bla CHO cells at 24 h; shares compounds with CRE-bla Fsk; CRE-bla CHO viability, ATP luminescence, 24 h; activity, negative = viability loss, % at 46.1 µM; 120 tested, under 10 active
CHO via 40h = cytotoxicity in CRE-bla CHO cells at 40 h; shares compounds with CRE-bla Fsk; CRE-bla CHO viability, ATP luminescence, 40 h; Potency, µM, inactives show max response, usual class: inhibitors; 120 tested, under 10 active; AID 906
CREB luc CRC = confirmation of CRE signaling potentiators in HEK293 CREB reporter cells. shares compounds with CRE-bla Fsk. HEK293 CRE-luc2P, NKH477 EC10 potentiation, luminescence, 4 h. Potency, µM (doses to about 38.3 µM), inactives show top-dose activity, positive = activation, actives largely listed as activators. 120 tested, 80% active
* hit, by the source's call; [ ] = dose if it differs, or a comment. Unless noted, calls follow the shape of the dose curve; as a rule, active = well fitted curve in the direction sought with a large enough effect; inconclusive = small, poorly fitted or top-dose-only effect, or another doubt; inactive = no such curve, though single readings can be large; an effect the other way counts as inactive or inconclusive.

What do the screens show for `COc1ccc(-c2nnc(SCC(=O)NCc3ccco3)o2)cc1`?
CRE-bla Fsk: -8.6%; A350 autofl: inactive; 4-MU autofl: inactive; AID923: 0.0%; HSD17B inhib: -1.5%; HADH2 inhib: -3.5%

Results for CO[C@H]1COC(=O)[C@@H](Cc2ccccc2)NC(=O)[C@@H](C)COC(=O)C/C=C\[C@@H]1C ?
AID923: -1.3%[11.5 µM]; HSD17B inhib: -0.8%[11.4 µM]; HADH2 inhib: -8.7%[11.4 µM]

How did CCc1nc(SCC(=O)Nc2ccc3c(c2)OCCO3)c2oc3ccccc3c2n1 do in these assays?
CRE-bla Fsk: 0.398µM*; A350 autofl: inactive; 4-MU autofl: inactive; AID923: 0.1%; HSD17B inhib: -11.2%; HADH2 inhib: 17.4%; CHO tox 24h: inconclusive; CHO via 40h: 31.6µM*; CREB luc CRC: 3.98µM*

How did Fc1ccc(CSc2ncnc3c2oc2ccccc23)cc1 do in these assays?
CRE-bla Fsk: 1µM*; A350 autofl: inconclusive; 4-MU autofl: inactive; AID923: -2.4%; HSD17B inhib: -7.4%; HADH2 inhib: -7.2%; CHO tox 24h: 6.8; CHO via 40h: -20.9%; CREB luc CRC: 7.94µM*

What do the screens show for `c1cnc(N2CCN(c3nc4ccccc4n4cnnc34)CC2)nc1`?
CRE-bla Fsk: 2.51µM*; A350 autofl: inactive; 4-MU autofl: inactive; AID923: -1.1%; HSD17B inhib: 4.4%; HADH2 inhib: inconclusive; CHO tox 24h: -19.2; CHO via 40h: inconclusive; CREB luc CRC: 7.94µM*

Results for CCCCCCCC[N+](CCCCCCCC)(CCCCCCCC)CCCCCCCC ?
CRE-bla Fsk: inconclusive; AID923: 7.5%; HSD17B inhib: inconclusive; HADH2 inhib: inconclusive

How did CCc1ccc2c(COC(=O)c3n[nH]c4ccccc34)cc(=O)oc2c1 do in these assays?
CRE-bla Fsk: inconclusive; A350 autofl: inactive; 4-MU autofl: inactive; AID923: 1.0%; HSD17B inhib: inconclusive; HADH2 inhib: 0.6%

How did Cc1nc(SCC(=O)Nc2ccc3c(c2)OCCO3)c2oc3ccccc3c2n1 do in these assays?
CRE-bla Fsk: 0.251µM*; A350 autofl: inactive; 4-MU autofl: inactive; AID923: 0.3%; HSD17B inhib: -5.6%; HADH2 inhib: 27.9%; CHO tox 24h: -9.8; CHO via 40h: -20.4%; CREB luc CRC: 5.01µM*

Results for CCN(C(=O)c1cn(C)c(=O)c2cc(OC)c(OC)cc12)c1cc(C)ccc1C ?
CRE-bla Fsk: inconclusive; A350 autofl: inactive; 4-MU autofl: inactive; AID923: -1.5%; HSD17B inhib: -29.7%; HADH2 inhib: -2.8%

How did CCN(C(=O)c1cn(C)c(=O)c2cc(OC)c(OC)cc12)c1ccccc1C do in these assays?
CRE-bla Fsk: inconclusive; A350 autofl: inactive; 4-MU autofl: inactive; AID923: 0.9%; HSD17B inhib: -21.3%; HADH2 inhib: 5.8%; CHO tox 24h: -2.5; CHO via 40h: -7.0%; CREB luc CRC: 5.01µM*

What do the screens show for `Cc1cccnc1NC(=O)c1c(O)c2cccc3c2n(c1=O)CCC3`?
CRE-bla Fsk: 4.9%; A350 autofl: inconclusive; 4-MU autofl: inconclusive; AID923: -1.6%; HSD17B inhib: -1.6%; HADH2 inhib: 30.9%

How did COc1cc(O)c(C(=O)/C=C/c2ccc(O)c(OC)c2)c(OC)c1 do in these assays?
AID923: -2.7%; HSD17B inhib: 19.1%

How did Cc1cc(NC(=O)COc2cccc(Oc3ccccc3)c2)no1 do in these assays?
CRE-bla Fsk: -10.2%; A350 autofl: inactive; 4-MU autofl: inactive; AID923: -0.1%; HSD17B inhib: -9.8%; HADH2 inhib: -13.6%

What do the screens show for `COC(=O)c1ccc(CSc2nc3c(cnn3-c3ccc(F)cc3)c(=O)[nH]2)o1`?
CRE-bla Fsk: 12.6µM*; A350 autofl: inconclusive; 4-MU autofl: inactive; AID923: 2.8%; HSD17B inhib: inconclusive; HADH2 inhib: inconclusive; CHO tox 24h: -3.5; CHO via 40h: -18.3%; CREB luc CRC: 5.01µM*

What do the screens show for `COC(=O)c1ccc(CSc2nc3c(cnn3-c3ccc(Cl)cc3)c(=O)[nH]2)o1`?
CRE-bla Fsk: inconclusive; A350 autofl: inactive; 4-MU autofl: inactive; AID923: 0.9%; HSD17B inhib: -5.7%; HADH2 inhib: -27.7%

Results for COc1cc(C)nc(-n2nc(C)cc2OC)n1 ?
CRE-bla Fsk: -3.8%[17.1 µM]; A350 autofl: inactive; 4-MU autofl: inactive; AID923: -0.5%[25.7 µM]; HSD17B inhib: -3.4%[25.6 µM]; HADH2 inhib: 0.6%[25.6 µM]

How did CCc1nc2nc(C)cc(Nc3cccc(C(F)(F)F)c3)n2n1 do in these assays?
CRE-bla Fsk: 3.98µM*; A350 autofl: inactive; 4-MU autofl: inactive; AID923: 0.2%; HSD17B inhib: -12.9%; HADH2 inhib: -2.0%; CHO tox 24h: -16.5; CHO via 40h: -28.4%; CREB luc CRC: 12.6µM*

How did COC(=O)C/C=C\[C@@H](C)[C@@H](/C=N\O[C@@H](C)c1cn([C@H]2COC[C@H]2O)nn1)NS(=O)(=O)c1ccc(C)cc1 do in these assays?
AID923: -1.0%[11.5 µM]; HSD17B inhib: 1.9%[11.4 µM]; HADH2 inhib: 19.1%[11.4 µM]

Results for COc1ccc(/C(O)=C(\C#N)c2nc3ccccc3n2C)cc1OC ?
CRE-bla Fsk: 5.01µM*; A350 autofl: inconclusive; 4-MU autofl: 1.36e-08M*; AID923: 1.0%; HSD17B inhib: -11.4%; HADH2 inhib: 1.8%; CHO tox 24h: -9.0; CHO via 40h: -18.7%; CREB luc CRC: 4.47µM*

What do the screens show for `Cc1cccc(N2CCN(c3nc4ccccc4n4cnnc34)CC2)c1C`?
CRE-bla Fsk: 8.2%; AID923: 0.6%; HSD17B inhib: inconclusive; HADH2 inhib: -0.6%

Results for C=CCNc1nc(Nc2ccc(OC)cc2OC)nc(OCC)n1 ?
CRE-bla Fsk: 5.01µM*; A350 autofl: inactive; 4-MU autofl: inactive; AID923: 3.9%; HSD17B inhib: -3.8%; HADH2 inhib: 8.0%; CHO tox 24h: -1.3; CHO via 40h: -10.7%; CREB luc CRC: 10µM*
